Wnt bcat act = activators of Wnt/beta-catenin signaling. activation, % at 9.35 µM. AID 743398. Wnt/beta-catenin reporter cell assay, activator, plate reader. 1.2% of 300,000 active; in the data active = activation above about 30%, passing the limit was not always enough; inconclusive = no clear call, values can overlap the other calls;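 also: 0% = neutral control wells and 100% = positive control wells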
esBAF inh = SWI/SNF esBAF complex inhibition; mouse ES cells, Bmi1-luciferase knock-in reporter, 24 h; 100% = twice the neutral-well signal; reporter increase, % at 12.5 µM; 2% of 350,000 active; in the data active = activation above about 40%; inconclusive = no clear call, values can overlap the other calls;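 also: 0% = median of the plate's neutral control wells and 100% = double that signal; a rise in the Bmi1 reporter signal indicates esBAF inhibition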
AF4-AF9 inh = MLL-AF4/AF9 protein interaction inhibition; inhibition, % at 10 µM; AlphaScreen, biotin-AF4 peptide binding to FLAG-AF9; P42568; AID 651704; 0.47% of 350,000 active;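 active = every replicate reaching a set inhibition limit, whatever the replicate mean, cut at about 25% in these data; inconclusive = mean inhibition reaches that limit but some replicates miss it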;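 also: 0% = plate neutral control median and 100% = total signal loss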
Target sequence (P42568 whole entry, looked up): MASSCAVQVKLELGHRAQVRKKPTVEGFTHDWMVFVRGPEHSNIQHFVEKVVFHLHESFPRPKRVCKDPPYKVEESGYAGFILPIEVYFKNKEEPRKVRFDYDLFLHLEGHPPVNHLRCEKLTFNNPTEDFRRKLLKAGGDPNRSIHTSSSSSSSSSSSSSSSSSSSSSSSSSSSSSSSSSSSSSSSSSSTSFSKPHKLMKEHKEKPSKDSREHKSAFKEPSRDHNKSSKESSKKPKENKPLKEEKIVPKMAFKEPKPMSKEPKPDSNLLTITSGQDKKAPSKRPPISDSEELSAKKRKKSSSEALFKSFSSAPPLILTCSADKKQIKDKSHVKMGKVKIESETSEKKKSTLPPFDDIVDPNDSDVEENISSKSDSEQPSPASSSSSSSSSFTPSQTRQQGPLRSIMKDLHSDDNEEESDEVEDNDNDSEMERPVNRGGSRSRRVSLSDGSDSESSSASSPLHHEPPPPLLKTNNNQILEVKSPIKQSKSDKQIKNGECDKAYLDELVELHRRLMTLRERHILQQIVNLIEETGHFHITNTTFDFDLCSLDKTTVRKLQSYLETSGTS
FGF22 binding = shifts melting point of recombinant human FGF22; recombinant FGF22 thermal shift, SYPRO orange fluorescence; percent of sucrose octasulfate shift, DMSO zero; 1.5% of 340,000 active; activity (Tm shift, normalised), % at 9.99 µM; Q9HCT0;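 active = mean Tm shift, scaled 0 neutral to 100 positive control, at about 1.3% or above, every replicate too, limit read from the data; inconclusive = no clear call, values can overlap the other calls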
Target sequence (Q9HCT0 whole entry, looked up): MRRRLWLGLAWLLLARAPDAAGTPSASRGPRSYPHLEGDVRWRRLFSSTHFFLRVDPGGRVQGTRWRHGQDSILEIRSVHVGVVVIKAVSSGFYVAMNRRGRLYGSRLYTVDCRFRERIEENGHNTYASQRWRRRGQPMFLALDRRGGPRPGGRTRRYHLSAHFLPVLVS
MITF TRPM1 HTS = increases MITF-driven TRPM1 promoter luciferase signal. SK-MEL-5 TRPM1-promoter luciferase, 24 h; % of positive control, neutral wells = 0. activation, % at 12.5 µM. 0.75% of 300,000 active. AID 588334;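 active = mean activation of at least 80% with every replicate also reaching 80%; inconclusive = mean reaches 80% but some replicate falls short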;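 also: 0% = neutral control wells and 100% = parthenolide positive control wells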
SMARCA2 activ = SMARCA2 function activation, primary screen | MG213 cells, MMTV-luciferase reporter, dexamethasone, overnight | activation, % at 9.1 µM | 1% of 370,000 active | AID 652017; in the data active = activation above about 7.8%;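 also: 0% = vehicle wells and 100% = reference activator wells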
Active calls of the source: *; u = inconclusive; x = no result given. Rows were chosen to be rich in hits. Some 4.3% of all compounds tested hit in one or more screens of this group.

SMILES | Wnt bcat act | esBAF inh | AF4-AF9 inh | FGF22 binding | MITF TRPM1 HTS | SMARCA2 activ
CCCN1C[C@@H](C)[C@H](OC)CN(C)C(=O)c2ccc(NC(=O)c3cccc(F)c3)cc2OC[C@H]1C | x | 3.8 | u | -0.2 | x | x
CCN1CCN(c2nnc(-c3ccccc3)c3ccccc23)CC1 | -0.1 | -8.0 | 0.3 | -0.2 | -2.8 | 3.8
CC(=O)c1ccc(N2Cc3ccccc3C2=NC(=O)c2cccs2)cc1 | u | 7.0 | x | x | 93.6* | 2.0
O=C1CCC(=O)N1N1C(=O)C2C3c4ccccc4C(c4ccccc43)C2C1=O (stereo not drawn) | -8.4 | -7.8 | -0.1 | 43.0* | -2.4 | -2.3
O=C(NCC[C@@H]1CC[C@H](NS(=O)(=O)c2ccc(Cl)cc2)[C@@H](CO)O1)c1ccc2c(c1)OCO2 | x | 0.8 | 0.5 | -0.2 | x | x
O=C(/C=C/c1cccnc1)c1ccc(F)c(F)c1 | 3.3 | -1.5 | 0.8 | 0.0 | 15.1 | -0.7
COc1cc(/C=N/N2CCOCC2)ccc1OCc1ccccc1 | 12.8 | 60.9* | 13.3 | 0.3 | 53.0 | -0.5
Fc1ccc(Oc2ccnc(Cl)n2)c(Cl)c1 | 44.4* | x | 3.6 | -0.1 | x | -2.4
CCOC(=O)C1=C(C)NC(=S)NC1c1ccsc1 (stereo not drawn) | 7.8 | x | -1.4 | 43.1* | 1.2 | -2.3
COc1ccc(Cn2cc(CN3CCc4onc(-c5ccc(Br)cc5)c4C3=O)nn2)cc1 | 32.1* | x | x | -0.1 | x | -3.1
CO[C@@H]1CN(C)C(=O)c2cc(NS(C)(=O)=O)ccc2OC[C@@H](C)N(C(=O)CC2CC2)C[C@@H]1C | x | -0.4 | 2.1 | x | x | x
O=C(C[C@H]1CC[C@@H]2[C@H](COC[C@@H](O)CN2S(=O)(=O)c2ccccc2F)O1)NCc1ccccc1Cl | x | 1.6 | 2.2 | 0.2 | x | x
CN(C)CCNC(=O)c1cccc2[nH]c(-c3ccncc3)nc12 | -2.2 | x | -1.0 | 0.2 | x | 5.3
COc1ccc(NC(=O)c2c(NC(=O)CCC(=O)O)sc(-c3ccccc3)c2C)cc1 | 34.1* | x | -8.6 | -0.3 | 2.3 | -0.5
COc1ccc(/C=C/C(=O)Nc2ccccc2C)cc1S(=O)(=O)N1CCOCC1 | -1.5 | 46.7* | -0.1 | 0.2 | 18.8 | -3.4
Fc1ccc(OCc2cc(-c3ccccc3)no2)cc1 | 30.0 | 56.7* | -1.8 | 0.1 | 100.4* | 3.9
O=C(Nc1ccccc1F)c1ccc2sc([C@H]3C[C@H](O)[C@@H](CO)O3)nc2c1 | -3.0 | 55.4* | 1.6 | 0.0 | x | -2.9
CO[C@H]1CN(C)C(=O)c2ccc(NC(=O)Nc3ccc(C(F)(F)F)cc3)cc2OC[C@H](C)NC[C@H]1C | x | 2.8 | -2.1 | -0.8 | x | x
C[C@@H]1CCCCO[C@@H](CN(C)S(=O)(=O)c2ccc(F)cc2)[C@H](C)CN([C@H](C)CO)C(=O)c2cc(NS(C)(=O)=O)ccc2O1 | x | 0.7 | -1.1 | -0.3 | x | x
CCC(=O)N1CCCCN2[C@H](CO)[C@H](c3ccc(-c4cccnc4)cc3)[C@H]2C1 | x | -4.9 | -5.0 | 0.5 | x | x
CC1(C)CC(=O)C=C(c2ccc(Oc3ccccc3)cc2)C1 | 26.4 | 68.4* | 0.1 | 0.2 | 70.3 | 4.1
O=C(Nc1ccc(Cl)cc1)Nc1cccc(C(=O)O)c1 | -0.7 | x | -2.1 | 0.9 | -80.1 | 7.2
CCOC(=O)c1ccc(N)cc1 | 0.4 | 4.2 | -0.6 | 0.0 | 15.2 | 2.5
O=C(N[C@H](Cc1ccccc1)C(=O)N1CCN(Cc2ccccn2)CC1)[C@H]1O[C@@H](n2ccc(=O)[nH]c2=O)[C@H](O)[C@@H]1O | -3.7 | x | x | -0.1 | x | 3.2
C[C@H](CO)N1C[C@H](C)[C@H](CN(C)Cc2ccncc2)Oc2ccc(NC(=O)C3CCCCC3)cc2C1=O | x | 3.3 | -1.7 | 0.8 | x | x
SMILES | Wnt bcat act | esBAF inh | AF4-AF9 inh | FGF22 binding | MITF TRPM1 HTS | SMARCA2 activ
O=C(NCC[C@H]1CC[C@@H](NS(=O)(=O)Cc2ccccc2)[C@H](CO)O1)C1CC1 | x | -0.6 | -0.7 | 0.2 | x | x
CCNC(=O)C[C@@H]1CC[C@@H]2[C@H](COC[C@H](O)CN2C(=O)C2CC2)O1 | x | -4.0 | -1.8 | -0.4 | x | x
C/C=C/c1ccc2c(c1)O[C@H](CN(C)Cc1ccncc1)[C@@H](C)CN([C@H](C)CO)S2(=O)=O | x | 2.2 | 2.2 | 0.0 | x | x
CCC(=O)Nc1ccc2c(c1)C(=O)N(C)C[C@@H](OC)[C@@H](C)CN(Cc1cncnc1)[C@@H](C)CO2 | x | 2.9 | x | x | x | x
Cc1cccc(C(=O)NCC(=O)N2CCN(c3ccc(Cl)cc3)CC2)c1 | -1.3 | -3.9 | -1.0 | -0.3 | -6.2 | -4.2
COc1cc2ccc(-c3ccc4ccccc4n3)cc2cc1OC | 50.4* | x | -3.7 | -0.1 | x | -2.7
O=C1/C(=C/c2ccccn2)SC(=S)N1CCc1ccccc1 | 5.2 | x | -0.6 | 1.6* | 8.0 | -3.5
O=C(O)CCC(=O)Nc1ccc(C(=O)OCC(=O)c2ccc(Cl)cc2Cl)cc1 | 0.0 | x | -0.4 | 43.0* | 6.2 | 3.4
CCOCc1nnc(NC(=O)c2ccc(OC)cc2)s1 | x | 52.7* | x | x | 37.3 | -1.5
CC1(C(=O)NS(=O)(=O)c2cccc(Cl)c2)CCN1C(=O)c1ccccc1 (stereo not drawn) | 0.4 | -3.6 | -6.7 | 0.2 | x | -3.4
Cc1ccc(NC(=O)COC(=O)c2nn(-c3ccc(Cl)cc3)cc2O)cc1 | 4.7 | 49.1* | 0.6 | 0.0 | 30.6 | 1.9
Cc1cc(C)n(C(=O)c2ccc([N+](=O)[O-])cc2N)n1 | -0.9 | 11.1 | -0.3 | 43.1* | 0.3 | 2.5
N/C(=N\OC(=O)c1ccccc1Br)c1cccc([N+](=O)[O-])c1 | 42.6* | 2.7 | -0.9 | -0.4 | 65.0 | 5.9
CCCc1nn2c(-c3ccccc3)nnc2o1 | -4.3 | 34.5 | -1.7 | 43.1* | x | 3.0
O=C(NC1CCCC1)c1n[nH]c2ccccc12 | 8.0 | 53.0* | -2.0 | 0.0 | 66.1 | 2.1
Cc1ccc(OCC(=O)Nc2nnc(C3CCCO3)s2)c(Br)c1 (stereo not drawn) | 8.9 | x | -3.1 | 44.0* | -0.9 | 2.3
COc1cccc(CNC(=O)C[C@H]2CC[C@H](NC(=O)C3CCC3)[C@@H](CO)O2)c1 | x | -7.1 | -0.6 | 0.5 | x | x
COc1ccn(C2CCCCO2)c(=O)n1 (stereo not drawn) | 0.3 | -7.3 | -4.5 | 43.1* | -5.6 | -0.7
N#C[C@@H]1[C@H](c2ccc(C3=CCCC3)cc2)[C@@H](CO)N1C(=O)NC1CCCCC1 | x | x | -2.4 | x | x | x
COc1ccc(CNC(=O)C[C@@H]2C[C@@H]3c4cc(NC(=O)CN(C)C)ccc4O[C@@H]3[C@@H](CO)O2)cc1 | x | -6.5 | 0.4 | 0.7 | x | x

High-throughput results from PubChem BioAssay.
